From PubChem BioAssay come the findings set out here.

The assay deals with TRPC4 (transient receptor potential cation channel C4), mouse. In words: DAMGO-evoked mouse TRPC4 response blockade – cell-based, second screen, HEK293 TRPC4/mu-opioid, membrane potential dye, selectivity assay for TRPC6 modulator project, confirmation (AID 488928).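 Also: TRPC4 counter screen for TRPC6 hits run under conditions tuned for TRPC6 not TRPC4.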 Conditions: membrane potential dye fluorescence, at 10 µM, stimulated with maximal-effect DAMGO; active compounds read high.

This is one part of the list. Activity calls are given as the source filed them.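 The calls were made as follows: active = drop in membrane potential signal beyond 5 SD of the control wells in both duplicate plates; inactive = the rest.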

As a reminder, the inhibition is the drop in the measured response relative to a control, in per cent.

With `CC1(C)Cc2c(C#N)c(N3CCNCC3)nc(-c3ccco3)c2CS1`, the inhibition was 76.5% (active).
